This is an account of results in PubChem BioAssay (Tox21).

SMILES strings stand for the structures. Values joined by “and” are separate entries in the source; they are usually repeats but may differ in a detail not shown here. Equal values may be shown once. Records with an inconclusive call do not appear. Active and inactive are the calls of the source. The call rests on the fitted dose curve; in most records, active means well fitted inhibition curve with a large enough effect in the repeat runs; inconclusive means weak or mixed curves; inactive means no such curve, though single readings can be large or run the other way.
On the % scale 0 is the no-effect control and ±100 the full control effect; potency means the concentration at half of the fitted maximal effect.

For this assay, the target named is Cytochrome P450 2C19 (Homo sapiens) (UniProt P33261). The assay can be described thus: Cytochrome P450 Family 2 Subfamily C Member 19 (CYP2C19) small molecule antagonists: luciferase reporter qHTS assay (AID 1671197). Further: nearly all actives have a fitted effect of over 65% in size. The settings on record: P450-Glo CYP2C19 enzyme, luciferin luminescence, 1 h; series mostly up to 115 µM; activity change, negative = inhibition: at the top concentration. In a few lines: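 Enzyme-substrate mix with proluciferin substrate (P450-Glo CYP2C19 system) preincubated with compounds 10 min at room temperature; NADPH regeneration solution added, 37C for 1 h; detection reagent stops reaction, luminescence read after 20 min. Ketoconazole positive control.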
Cytochrome P450 2C19 (Homo sapiens), sequence (P33261 whole entry, looked up): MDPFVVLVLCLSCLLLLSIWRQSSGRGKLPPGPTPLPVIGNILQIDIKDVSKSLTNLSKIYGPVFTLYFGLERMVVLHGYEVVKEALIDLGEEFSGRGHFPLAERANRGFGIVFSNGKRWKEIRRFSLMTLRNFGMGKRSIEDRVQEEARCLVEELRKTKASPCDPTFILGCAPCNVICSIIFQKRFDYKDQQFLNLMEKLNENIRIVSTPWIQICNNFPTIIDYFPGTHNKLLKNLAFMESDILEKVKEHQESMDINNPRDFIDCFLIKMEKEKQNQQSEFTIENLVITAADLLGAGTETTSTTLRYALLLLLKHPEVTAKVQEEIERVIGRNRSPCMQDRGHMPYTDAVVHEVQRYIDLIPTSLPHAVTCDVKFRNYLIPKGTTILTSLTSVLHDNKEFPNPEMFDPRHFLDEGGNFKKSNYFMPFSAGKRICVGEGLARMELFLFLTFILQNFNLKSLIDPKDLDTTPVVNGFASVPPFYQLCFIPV
On the technique in general: In a reporter assay the amount or activity of a reporter protein is the signal.
`COC(C)(C)OC`: the Potency is 69 µM (active).
The same measure, in the same setting: under `CCC(Cl)CC(Cl)C(Cl)C(Cl)C(Cl)C(C)Cl` (stereo not given) stands 1.73 µM (active); under `COc1ccc(C2C(=O)c3ccccc3C2=O)cc1`, 8.71 µM (active).
Turning to `O=C(O)c1cccc(Oc2ccccc2)c1`, the “activity change, negative = inhibition” value is -19.1% (inactive).
For `Cc1cc(CCCOc2c(C)cc(-c3noc(C(F)(F)F)n3)cc2C)on1`, the Potency is 21.9 µM (active).
Regarding `COc1cc(C(C)=O)ccc1OCCCN1CCC(c2noc3cc(F)ccc23)CC1`, the “activity change, negative = inhibition” value is -6.03% [at 52.9 µM] (inactive).
Still for that read-out and setting: in the case of `CCc1ccc(C)cc1` it was 26% (inactive); in that of `CO[C@@H]1[C@@H](OC)[C@H](C)[C@@](O)(CC(=O)O)O[C@H]1[C@H](C)[C@H]1O[C@@]2(CC[C@@](C)([C@H]3CC[C@@](C)([C@@H]4O[C@@H]([C@H]5O[C@](C)(O)[C@H](C)C[C@@H]5C)C[C@@H]4OC4C[C@H](OC)[C@@H](OC)[C@H](C)O4)O3)O2)C[C@H](O)[C@H]1C` (stereo not given in full), 21.4% [at 52.9 µM] (inactive).
Consider `Cc1ccc2nc(N)[nH]c(=O)c2c1Sc1ccncc1`, for which the Potency is 1.55 µM (active).
For the compound `CCOC(=O)N1CCC(Nc2ccc(Cl)cc2N)CC1`, the Potency was 4.36 µM (active).
`O=P(O)(O)Oc1ccccc1`: the “activity change, negative = inhibition” value is 6.64% (inactive).
As for `CCCCCCCC(=O)Oc1c(Br)cc(C#N)cc1Br`, the Potency was 35.5 µM (active).
For the compound `CCC(C)(C)C(=O)O`, the “activity change, negative = inhibition” value was 11% (inactive).
Regarding `CCCc1nc2c(C)cc(-c3nc4ccccc4n3C)cc2n1Cc1ccc(-c2ccccc2C(=O)O)cc1`, the Potency was 7.76 µM (active).
Still for that read-out and setting: under `Oc1ccc2c(c1)Cc1ccccc1-2` stands 28.3 µM (active); under `CCN(CC)c1ccc(C(=C2C=CC(=[N+](CC)CC)C=C2)c2ccc(S(=O)(=O)O)cc2S(=O)(=O)[O-])cc1`, 17.8 µM (active).
Turning to `C=C(C)c1ccccc1`, the “activity change, negative = inhibition” value was 8.74% (inactive).
On the same count and under the same terms, in the case of `CC(=O)c1ccc[nH]1` it was 21.6% (inactive).
Regarding `CC(C)(O)c1coc(S(=O)(=O)NC(=O)Nc2c3c(cc4c2CCC4)CCC3)c1`, the Potency was 35.6 µM (active).
As to `CCOc1ncc(F)c(=O)[nH]1`, the “activity change, negative = inhibition” value is 7.8% [at 52.9 µM] (inactive).
The same measure, in the same setting: under `CC1CCCO1` (stereo not given) stands 3.8% (inactive).
`Cc1cccc2sc(N)nc12`: the Potency is 22.7 µM (active).
For the compound `NC(=O)c1ccccc1[N+](=O)[O-]`, the “activity change, negative = inhibition” value is 4.69% (inactive).
Still for that read-out and setting: under `NC(=O)CCCCC(N)=O` stands 29.4% (inactive).
Still for that read-out and setting: in the case of `Cc1c[nH]c2ccccc12` it was 16.7% [at 52.9 µM] (inactive); in that of `CC(C)CC(O)CC(C)C`, 9.22% (inactive).
As for `CC(CN(CCN(CC(C)OCCO)CC(C)OCCO)CC(C)OCCO)OCCO` (stereo not given), the Potency was 86.1 µM (active).
Consider `O=C(c1ccccc1)C1CCC1`, for which the “activity change, negative = inhibition” value was 10.3% (inactive).
In the case of `COc1ccc2nc(S(=O)Cc3ncc(C)c(OC)c3C)[nH]c2c1` (stereo not given), the Potency was 5.57 µM (active) and 11 µM (active).
Regarding `CC(C)N(C)C`, the “activity change, negative = inhibition” value is 4.82% (inactive).
On the same count and under the same terms, in the case of `O=C1OC(=O)c2c(Br)c(Br)c(Br)c(Br)c21` it was 13.1% (inactive).
As for `O=C(CCS)OCC(COC(=O)CCS)(COC(=O)CCS)COC(=O)CCS`, the Potency is 15.9 µM (active).
The same measure, in the same setting: in the case of `CCCCCc1ccco1` it was 32.8 µM (active); in that of `CCCCCCCCCCCC(=O)OCC(O)CO` (stereo not given), 79.6 µM (active).
As to `CCN(CC)CCNC(=O)c1cc(Cl)c(N)cc1OC`, the “activity change, negative = inhibition” value is 3.53% [at 52.9 µM] (inactive).
